Measured values published in PubChem BioAssay AID652042 (Broad Institute, 2013).
In all, about 1,100 compounds went through this assay and about 350 (32%) were called active. How the calls were made is not given here. The list is a sample of the results. Measured potencies and affinities stand elsewhere.

assay: viability loss in CEM21 cells – cell-based, CellTiter-Glo luminescence, cherry-picked, cytotoxicity control for viral fusion inhibitor project, dose response (AID 652042); settings: CellTiter-Glo ATP luminescence, 24 h; series mostly up to 35 µM; activity change, negative = cytotoxicity: at the top concentration

| Structure (SMILES) | activity change, negative = cytotoxicity |
| --- | --- |
| COc1ccc(S(=O)(=O)N2CCCCC2)cc1NC(=O)Cc1sc(C)nc1-c1ccc(F)cc1 | -10.2% (inactive) |
| COc1ccc(S(=O)(=O)N2CCCCC2)cc1NC(=O)CCCOc1ccc(C)cc1 | -3.13% (inactive) |
| COc1ccc(NC(=O)c2cc(CC(C)C)nc3ccccc23)cc1 | -6.15% (inactive) |
| CC[C@@]12C(=O)N(c3cccc(F)c3)C(=O)N1[C@H](c1ccc(Cl)cc1)[C@@H]1C(=O)N(C3CCCCC3)C(=O)[C@@H]12 | -6.08% [at 16 µM] (inactive) |
| Nc1ccc(-c2nc3ccc(C(=O)O)cc3s2)cc1 | -6.13% (inactive) |
| COc1ccccc1CNC(=O)C[C@H]1C[C@@H]2c3cc(NC(=O)c4cccnc4)ccc3O[C@@H]2[C@@H](CO)O1 | 1.35% (inactive) |
| COC(=O)c1c(C)oc(C)c1S(=O)(=O)NC(c1ccccc1)c1ccccc1 | -17.2% (inactive) |
| Cc1cc(C)n2nc(NCc3cccc(Br)c3)nc2n1 | 2.96% (inactive) |
| COc1ccc(Nc2c(CCc3ccccc3)nc3nc(C)cc(C)n23)cc1 | -13.6% (inactive) |
| Cc1cc(Oc2ccc(C#N)cc2)nc(NCc2ccccc2)n1 | -6.37% (inactive) |
| CCOc1ccc(C(C)=O)cc1COC(=O)c1ccccc1C(=O)N(C)Cc1ccccc1 | -12.8% (inactive) |
| Clc1ccc(OCCN2CCN(c3ncnc4sccc34)CC2)cc1 | -22.9% (inactive) |
| Cc1ccc(Cn2ncc3c(N4CCN(c5ccc(C)cc5)CC4)ncnc32)cc1 | -14.1% (inactive) |
| O=C(COC(=O)c1cccc(S(=O)(=O)N2CCOCC2)c1)NCc1ccccc1 | 3.87% (inactive) |
| CSc1ncccc1C(=O)OCC(=O)Nc1ccc(C)c(S(=O)(=O)N2CCOCC2)c1 | -3.73% (inactive) |
| COc1ccc(S(=O)(=O)Nc2ccc3c(c2)CC(=O)N([C@H](C)CO)C[C@H](C)[C@H](CN(C)S(=O)(=O)c2ccccc2)O3)cc1 | -3.72% (inactive) |
| Cc1noc(C)c1S(=O)(=O)N(C)C[C@H]1Oc2ccc(NC(=O)Nc3ccccc3)cc2CC(=O)N([C@H](C)CO)C[C@H]1C | -4.33% (inactive) |
| C=CC[n+]1c(-c2ccc(OC)c(OC)c2)csc1NNC(=O)Nc1ccccc1 | -25.3% (inactive) |
| C=C1CCN([C@@H](CC(C)C)C(=O)Nc2ccc(OC)cc2)S(=O)(=O)c2ccccc21 | 5.42% (inactive) |
| Cc1nn(C)c(Cl)c1NC(=O)OCc1ccc(Cl)cc1Cl | -12% (inactive) |
| O=C(Nc1ccc(Cl)cn1)C1CCCN1S(=O)(=O)c1cccc2ccccc12 (stereo not drawn) | -21.3% (inactive) |
| CNc1nc2c(c(=O)n(C)c(=O)n2C)n1Cc1ccccc1 | -9.49% (inactive) |
| CC(Cl)=CCn1c(NCCc2ccccc2)nc2c1c(=O)n(C)c(=O)n2C | -29.5% (inactive) |
| O=C(N[C@@H]1CC[C@H](CCNS(=O)(=O)c2ccc(F)cc2)O[C@@H]1CO)C1CC1 | 0.073% (inactive) |
| CCOC(=O)C1CCCN(Cc2nc(N)nc(Nc3ccc(OC)cc3)n2)C1 (stereo not drawn) | -12.6% (inactive) |
| O=C(CN1C(=O)c2ccccc2S1(=O)=O)c1ccccc1Cl | -3.58% (inactive) |
| C[C@H](CO)N1C[C@H](C)[C@H](CN(C)S(=O)(=O)c2ccccc2)Oc2ccc(NS(=O)(=O)c3ccc(F)cc3)cc2CC1=O | -0.651% (inactive) |

| Structure (SMILES) | activity change, negative = cytotoxicity |
| --- | --- |
| C[C@H](CO)N1C[C@H](C)[C@H](CN(C)S(=O)(=O)c2ccc(F)cc2)Oc2ccc(NS(=O)(=O)c3ccccc3)cc2CC1=O | -5.45% (inactive) |
| C[C@H](CO)N1C[C@H](C)[C@H](CN(C)C(=O)Nc2ccccc2)Oc2c(NS(=O)(=O)c3ccc(F)cc3)cccc2C1=O | -3.16% (inactive) |
| Cc1ccc(S(=O)(=O)Nc2ccc3c(c2)CC(=O)N([C@H](C)CO)C[C@H](C)[C@H](CN(C)S(=O)(=O)c2ccccc2)O3)cc1 | -9.65% (inactive) |
| C[C@H]1CN([C@@H](C)CO)C(=O)c2cc(NS(C)(=O)=O)ccc2O[C@@H]1CN(C)Cc1ccc(Cl)c(Cl)c1 | -1.47% (inactive) |
| C[C@H]1CN([C@@H](C)CO)C(=O)c2cccc(NS(=O)(=O)c3ccc(Cl)cc3)c2O[C@@H]1CN(C)Cc1ccc(C(F)(F)F)cc1 | -13.6% (inactive) |
| C[C@@H]1CN([C@H](C)CO)C(=O)c2cccc(NS(=O)(=O)c3ccc(Cl)cc3)c2O[C@H]1CN(C)CC1CCCCC1 | -2.85% [at 30 µM] (inactive) |
| C[C@@H]1CN([C@H](C)CO)C(=O)c2cccc(NS(=O)(=O)c3ccc(F)cc3)c2O[C@@H]1CN(C)Cc1ccc(C(F)(F)F)cc1 | -11.4% (inactive) |
| Clc1ccc2c(c1)C(C1=NCCN1)c1ccccc1CS2 (stereo not drawn) | -15.6% (inactive) |
| C[C@@H]1CN([C@@H](C)CO)C(=O)c2cc(NC(=O)c3ccccc3)ccc2O[C@@H](C)CCCCO[C@H]1CN(C)Cc1ccc(C(=O)O)cc1 | 1.47% (inactive) |
| CC1CCC(NC(=O)CCn2ccc3cc(S(=O)(=O)N4CCCC4)ccc32)CC1 (stereo not drawn) | -18.3% (inactive) |
| Cc1cc(C)c(S(=O)(=O)N2CCCCC2)cc1N(C)S(=O)(=O)c1ccc(Cl)cc1 | -16.3% (inactive) |
| CC(=O)C1=C(C)N(Cc2ccc(Br)cc2)C(=S)NC1c1cccc(Cl)c1 (stereo not drawn) | -10.7% (inactive) |
| COc1ccc(C2=Nn3c(nnc3-c3ccncc3)SC2)cc1 | -22% (inactive) |
| C=CCN(Cc1ccc(OC)c(OC)c1)C(=O)c1cc2cc(F)ccc2[nH]1 | -19.6% (inactive) |
| COc1cccc(NC(=O)Nc2cccc(C(=O)O)c2)c1 | -5.58% (inactive) |
| COc1ccc(-c2noc(CCCC(=O)O)n2)cc1 | 8.19% (inactive) |
| CN(C)c1ccc(O)c2c1CC1CC3[C@@H](N(C)C)C(=O)C(C(N)=O)=C(O)[C@]3(O)C(=O)C1=C2O (stereo partly drawn) | -24.2% (inactive) |
| CC1(C)CC2CC(C)(CN2S(=O)(=O)c2cccc(C(=O)OCC(=O)NC(N)=O)c2)C1 (stereo not drawn) | -6.27% (inactive) |
| COc1ccccc1C(=O)NC(CCSC)C(=O)N1CCN(C/C=C/c2ccccc2)CC1 (stereo not drawn) | -15.2% (inactive) |
| CCCCCn1c(=O)[nH]c2cc(C(=O)N3CCN(Cc4ccc5c(c4)OCO5)CC3)ccc2c1=O | -15.4% (inactive) |
| COCCn1c(=S)[nH]c2cc(C(=O)N3CCN(Cc4ccc5c(c4)OCO5)CC3)ccc2c1=O | -10.4% (inactive) |
| NC(=O)c1sc2nc3c(c(-c4cccs4)c2c1N)CCCCC3 | 4.65% (inactive) |
| C[C@H](CO)N1C[C@H](C)[C@H](CN(C)S(=O)(=O)c2ccccc2)Oc2ncc(/C=C/c3ccccc3)cc2C1=O | -19.8% (inactive) |
| Cc1ccc(S(=O)(=O)N(C)C[C@@H]2Oc3ccc(NS(=O)(=O)c4c(C)noc4C)cc3CC(=O)N([C@H](C)CO)C[C@@H]2C)cc1 | 3.56% (inactive) |
| C[C@H]1CN([C@@H](C)CO)C(=O)c2c(c3ccccc3n2C)-c2ccccc2CO[C@H]1CN(C)C(=O)CCC(F)(F)F | -16% (inactive) |
| CCOC(=O)[C@@H]1[C@H]2COc3ccc(Br)cc3[C@@H]2N2C(=O)N(c3ccccc3)C(=O)[C@@]12C | -5.89% (inactive) |
